# Screening results as filed in PubChem.
# This is one part of a sample in which hits are shown more often than they occur.
# Lassa entry inh: qHTS for Inhibitors of binding or entry into cells for Lassa Virus; Lassa virus pseudotype entry inhibition, cell reporter; Potency, µM (highest dose often 37.9 µM), for the others: top-dose activity change, negative = inhibition, hits mostly inhibitors; hit rate 1.2% among 300,000; calls by dose curve; tested in HEK293 cells; further: potency means the concentration at half of the fitted maximal effect; on the % scale 0 is the no-effect control and ±100 the full control effect; nearly all actives have a fitted effect of over 50% in size
# Shiga toxin inh: A qHTS for Small Molecule Inhibitors of Shiga Toxin; Vero cells, Shiga toxin protein synthesis inhibition reporter; inhibition, % at 38.7 µM; hit rate 9.2% among 290,000; in the data active means inhibition mostly above about 28%, no sharp cut-off; inactive means mostly below about 43%; further: 0% is about no effect
# Marburg entry inh: qHTS for inhibitors of binding or entry into cells for Marburg Virus; Marburg virus pseudotyped entry inhibition, cell reporter; Potency, µM (doses to about 37.8 µM), for the others: top-dose activity change, negative = inhibition, most hits filed as inhibitors; hit rate 1.8% among 300,000; AID 540276, 2011; calls by dose curve; tested in HEK293 cells; further: potency means the concentration at half of the fitted maximal effect; on the % scale 0 is the no-effect control and ±100 the full control effect
# AMA1-RON2 inh: qHTS for Inhibitors of AMA1-RON; Towards Development of Antimalarial Drug Lead: Primary Screen | AlphaScreen AMA1-biotinylated RON2 peptide binding | Potency, µM (highest dose often 58.2 µM), for inactives: at the top dose activity change, negative = inhibition, usual class: inhibitors | hit rate 0.2% among 360,000; active means well fitted inhibition curve with a large enough effect; inconclusive means small, poorly fitted or top-dose-only effect; inactive means no such curve, though single readings can be large or run the other way;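 further: potency means the concentration at half of the fitted maximal effect; 0% = vehicle wells and -100% = peptide control; nearly all actives have a fitted effect of over 45% in size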
#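 AMA1 (3D7) with his tag at 25 nM final met compounds first, then biotinylated RON2 peptide at 25 nM; detection used donor plus acceptor beads, 10 µg/mL apiece, read by AlphaScreen after 30 min at room temperature.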
# Cycloheximide cs: Cycloheximide Counterscreen for Small Molecule Inhibitors of Shiga Toxin; hit rate 12% among 300,000; cell reporter, cycloheximide protein synthesis inhibition counterscreen; max response, %; AID 2314, 2010; in the data active means max response mostly above about 13%, no sharp cut-off; inactive means mostly below about 14%; further: read at 38.3 µM for the half of the compounds with a filed dose; 0% is about no effect
# * marks the source's active call; other numbers are inactive results; ? = inconclusive; / = no result shown; + = active, no number; [ ] = dose if it differs, or a comment.
SMILES,Lassa entry inh,Shiga toxin inh,Marburg entry inh,AMA1-RON2 inh,Cycloheximide cs
c1ccc(Nc2nc(Nc3ccccc3)nc(N3CCNCC3)n2)cc1,-18%[46.1 µM],-8,6.3µM*,-3%,-1
c1ccc(COc2ccc(CNCc3cccnc3)cc2)cc1,-8%,20,?,-1%,30*
Cc1occc1C(=O)N/N=C/c1cnn(C)c1C,1%,62*,13%,32%,33*
COc1ccc(NC(=O)CCn2nnc(-c3ccc(C)cc3)n2)cc1OC,-3%,-3,4%,-14%,-2
O=C(COC(=O)/C=C/c1ccc2c(c1)OCO2)NC1CC1,-3%,32,18%,2%,8
CC(C)C(NC(=O)c1c(F)cccc1F)C(=O)N1CCN(S(=O)(=O)c2ccc(F)cc2)CC1 (stereo not drawn),/,/,/,12%,/
Cc1cccc(-n2nnc3c(=O)n(Cc4ccccn4)cnc32)c1,?,9,18%[46.1 µM],32%,13
Cc1ccc(/C=N/NC(=O)CNC(=O)c2cccs2)o1,/,16,/,18%,7
O=C(Nc1cc(N2CCCCC2)ncn1)c1ccc(F)cc1,9%,41,1%,1%,26*
CC(CC(=O)NCCc1ccc(F)cc1)c1ccccc1 (stereo not drawn),/,57,/,11%,25*
O=C(NNc1nc(-c2ccc(Br)cc2)cs1)c1ccco1,/,81*,/,80%,31*
O=C(Nc1ccc(Nc2ccccc2)cc1)c1cccc(F)c1,/,117*,/,-14%,36*
COc1ccc(C(=O)O)cc1NC(=S)NC(=O)C(c1ccccc1)c1ccccc1,26%,-10,?,6%,-2
CCOC(=O)NN=C1C[C@@H](O)[C@@H](O)[C@@H]2[C@H]3C(=O)N(Cc4ccc5c(c4)OCO5)C(=O)[C@@H]3CC[C@H]12,/,/,-22%[14.2 µM],/,/
O=C(NC1CCCCCC1)C1CCN(C(=O)c2ccc(Br)cc2)CC1,/,-7,/,-8%,-2
CCCCOc1ccc(C(=O)N/C(=C\c2ccc(Br)cc2)C(=O)NC2CCCCC2)cc1,-21%[46.1 µM],/,/,/,/
COc1ccc(C(=O)N/N=C(\C)Cn2cnc([N+](=O)[O-])n2)cc1,19%,26,10%,13%,12
CC(=O)N(c1ccccc1)c1nnc(-c2cnc(C)cn2)s1,1%,68*,?,0%,29*
Nc1cccc(C(=O)Nc2ccc3nc(-c4cccnc4)[nH]c3c2)c1,-9%,-5,?,-8%,-3
CCCCCOC(=O)c1ccc(OC(=O)c2cncc(Br)c2)cc1,19%,27,-1%,-8%,21*
CN(CC(=O)Nc1ccc2c(c1)OCO2)S(=O)(=O)c1cccs1,-6%,67*,?,-1%,47*
CC(=O)Nc1ccc(NC(=O)C2CCN(c3ccc(C(F)(F)F)cn3)CC2)cc1,10%[46.1 µM],-23,-9%[46.1 µM],-2%,6
CCOC(=O)c1ccc(NC(=O)c2sc3ccccc3c2Cl)cc1,23%[46.1 µM],/,/,/,/
Cc1cc(C)c2oc(-c3cccc(N)c3)nc2c1,/,106*,/,10%,52*
CC1(C(=O)NCc2ccco2)CCN1C(=O)C1(c2ccccc2)CC1 (stereo not drawn),/,/,/,-1%,/
SMILES,Lassa entry inh,Shiga toxin inh,Marburg entry inh,AMA1-RON2 inh,Cycloheximide cs
COc1cccc(C(=O)N(C)C(C)c2nc3ccccc3s2)c1 (stereo not drawn),-16%[46.1 µM],1,1%[46.1 µM],5%,4
O=C(C=Cc1ccccc1)CC(c1ccccc1)N1CCOCC1 (stereo not drawn),?,/,?,0%,/
Cc1ccc2oc(C(=O)N(C)Cc3ccc(C)o3)c(C)c2c1,/,52*,/,-12%,27*
Cc1ccc2oc(C(=O)N(C)Cc3ccon3)c(C)c2c1,/,47*,/,4%,54*
Cc1ccccc1-c1cc2nc(NCc3ccc(N(C)C)cc3)n(C)c(=O)c2s1,/,/,/,18µM*,/
Cc1ccc(C(=O)Nc2cccc(C(=O)N/N=C/c3ccccc3F)c2)cc1,?,72*,4%[46.1 µM],12%,47*
OCCN(CCO)c1ccc(C(c2ccccc2Cl)c2ccc(N(CCO)CCO)cc2Cl)c(Cl)c1,11µM*,-2,-27%,-17%,1
O=C(Nc1nc2ccccc2n1CCN1CCOCC1)c1ccc(Cl)cc1,?,50*,?,40%,12*
Cc1ccc(C(=O)c2nccn2C)cc1C,5%[46.1 µM],46,?,-1%,42*
COc1ccccc1C(=O)/C=C/c1ccc(N2CCCCC2)c([N+](=O)[O-])c1,?,99*,?,?,62*
Cc1ccc(NC(=O)C2=C(O)c3sccc3N(C)S2(=O)=O)cc1,-3%,27,1%,-4%,23*
CC1=NN(C(N)=S)C(=O)C1N=Nc1ccc(C)cc1C (stereo not drawn),/,59*,7%,/,29*
S=C(N/N=C/c1ccccc1)N1CCOCC1,?,57*,?,3%,40*
O=C(NC1CCCCC1)c1ccc(CS(=O)(=O)Cc2ccccc2F)o1,0%,68*,16%,-6%,20*
COc1ccc(OCCOC(=O)c2cc(S(=O)(=O)N3CCOCC3)c(Cl)cc2Cl)cc1,7%,/,-22%,-2%,/
C/C(=N\NC(=O)C1CC1)c1ccc2c(c1)OCCO2,?,44,20%[46.1 µM],17%,28*
C=CCN(C(=O)C1=NN(C2CCS(=O)(=O)C2)C(=O)CC1)c1nc(-c2ccc([N+](=O)[O-])cc2)cs1 (stereo not drawn),?,42,?,0%,38*
Cc1ccccc1C(=O)NNS(=O)(=O)c1ccc(F)cc1,/,/,/,3%,/
COc1ccc(Nc2nc(-c3cccs3)cs2)cc1,0%,42*,?,-4%,41*
CCCCNC(=O)C1C(c2ccc(C(F)(F)F)cc2)=Nc2ccccc2N1C(=O)C1CCN(C(C)=O)CC1 (stereo not drawn),/,/,/,0%,/
COc1ccc(OC)c2nc(-c3cccnc3)ccc12,16%,48*,25%,9%,29*
COc1cccc(CNC(=O)c2ccc(CN3CC(=O)N4CCCCC4C3=O)cc2)c1 (stereo not drawn),-1%[46.1 µM],/,/,/,/
CC(C)(C)c1ccc(/C=C/C(=O)Nc2ccc3c(c2)OCCO3)cc1,6.5µM*,/,-27%,/,/
N#Cc1cn(CCCOc2ccccc2)c2ccccc12,14%,25,-1%,133%,17*
CC(/C=N/NC(=O)c1nnn(-c2nonc2N)c1C)=C\c1ccccc1,16%,24,1%[46.1 µM],1%,7
COc1cccc(-c2ccc(NC(=O)C3CCCN(Cc4cnc(N(C)C)s4)C3)cc2)c1 (stereo not drawn),/,5,/,-16%,30*
COc1cc(/C=C/[N+](=O)[O-])ccc1OCc1cccc(C(=O)O)c1,0.63µM*,131*,?,?,83*
O=C(Nc1c2c(nn1-c1ccccc1)CS(=O)C2)c1ccco1 (stereo not drawn),-1%,-35,?,8%,-1
Cc1ccc(/C=C/c2nnc(-c3cccc(C)c3)o2)cc1,4%,-2,25%,5%,18
O=C(c1ccc(OCC2CCCO2)cc1)N1CCc2ccccc2C1 (stereo not drawn),-5%,56*,24%[46.1 µM],-4%,30*
